Inconclusive results are not listed. The source made the active and inactive calls. Unless noted, calls come from the whole dose curve; as a rule, active = well fitted curve in the direction sought with a large enough effect; inconclusive = small, poorly fitted or top-dose-only effect, or another doubt; inactive = no such curve, though single readings can be large; an effect the other way counts as inactive or inconclusive.
Key:
[1] = qHTS for differential inhibitors of proliferation of Plasmodium falciparum line GB4 (AID 1816); conditions: Potency: Plasmodium falciparum GB4 proliferation inhibition; series mostly up to 28.7 µM;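 note: parasite growth measured after 72 h incubation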; note: potency is the fitted concentration of half-maximal effect
[2] = qHTS for differential inhibitors of proliferation of Plasmodium falciparum line 3D7 (AID 1876);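 note: parasite growth measured after three days of culture; 0% = vehicle wells and -100% = reference inhibitor wells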; conditions: P. falciparum 3D7 proliferation inhibition; series mostly up to 28.7 µM
[3] = qHTS for differential inhibitors of proliferation of Plasmodium falciparum line D10 (AID 1877); conditions: series mostly up to 28.7 µM;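 note: parasites grown with compound for 72 h before DNA staining; plate controls were vehicle wells for no effect and reference inhibitor wells for full effect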
[4] = qHTS Assay for Modulators of Human Peripheral Myelin Protein 22 (PMP22) Expression/Activity (AID 1967; active = well fitted curve in the direction sought with a large enough effect in the signal ratio; the % refers to the signal ratio;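 note: 0% = untreated cells and 100% end not stated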); conditions: Cell-based PMP22 reporter, dual-color luciferase ratio, mouse Pmp22 promoter in mouse Schwann cells; series mostly up to 115 µM
In short: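 Luminescence ratio of Pmp22 promoter-driven green luciferase to EF-alpha-driven red luciferase, in engineered mouse MSC80 Schwann cells, served as read-out. Compounds were incubated 24h; untreated cells defined 0% Activity; curves were classified by r2, magnitude and activity.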

[5] = Quantitative high throughput screen for delayed death inhibitors of the malarial parasite plastid, 96 hour incubation (AID 488745); conditions: Plasmodium falciparum growth; series mostly up to 28.7 µM; note: % is set by controls: 0 for no effect and ±100 for the full control effect; nearly all actives have a fitted effect of over 70% in size
In short: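 Two-generation (96 h) exposure of luciferase-reporter P. falciparum in erythrocytes, 2% hematocrit, 0.1% parasitemia final, 37 C, 5% CO2, RPMI 1640 with 0.5% Albumax. Growth inhibition scored by reduced luminescence.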

[6] = Quantitative high throughput screen for delayed death inhibitors of the malarial parasite plastid, 48 hour incubation (AID 488752); conditions: Plasmodium falciparum growth; series mostly up to 28.7 µM; note: % is set by controls: 0 for no effect and ±100 for the full control effect; nearly all actives have a fitted effect of over 65% in size
In short: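 Cultures: infected erythrocytes at final 2% hematocrit and 0.1% parasitemia in Albumax-supplemented RPMI. Parasites express integrated firefly luciferase. Incubation with compound lasts 48 h before luminescent detection of remaining reporter activity.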

[7] = target: Cytochrome P450 3A4 (Homo sapiens) (UniProt P08684); experiment: qHTS Assay for Inhibitors and Substrates of Cytochrome P450 3A4 (AID 884); conditions: recombinant CYP3A4, Luciferin-PPXE luminescence; series mostly up to 57.1 µM; note: potency is the fitted concentration of half-maximal effect; nearly all actives have a fitted effect of over 50% in size
In short: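 Luminescent readout of luciferin produced by CYP3A4 (20 nM) dealkylation of Luciferin-PPXE, 25 uM (its KM). NADPH-driven reaction ran 60 min at RT after 10 min compound preincubation; data scaled to 57 uM ketoconazole as 100% inhibition.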

[8] = target: Cytochrome P450 2C9 (Homo sapiens) (UniProt P11712); experiment: qHTS Assay for Inhibitors and Substrates of Cytochrome P450 2C9 (AID 883); conditions: recombinant CYP2C9, luciferin-H luminescence, 60 min; series mostly up to 57.1 µM; note: nearly all actives have a fitted effect of over 60% in size; note: potency is the fitted concentration of half-maximal effect
In short: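 Turnover of Luciferin-H (100uM, KM) by 10nM human CYP2C9 was measured over 60 min at 37C with NADPH regeneration; inhibitors and some substrates reduce luminescence. Data normalized to sulphaphenazole 57uM.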

[9] = target: Cytochrome P450 2C19 (Homo sapiens) (UniProt P33261); experiment: qHTS Assay for Inhibitors and Substrates of Cytochrome P450 2C19 (AID 899); conditions: recombinant CYP2C19, luciferin-H EGE luminescence; series mostly up to 57.1 µM; note: nearly all actives have a fitted effect of over 60% in size; note: potency is the fitted concentration of half-maximal effect
In short: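 Reactions contain 5nM enzyme, 10uM Luciferin-H EGE (KM) and 50mM KPO4; compound preincubates 10 min at 37C, NADPH regeneration starts turnover for 60 min. Luminescence after detection reagent gives activity.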

[10] = target: RecQ-like DNA helicase BLM (Homo sapiens) (UniProt P54132); experiment: qHTS Validation Assay for Inhibitors of Bloom's syndrome helicase (BLM) (AID 2364); conditions: BLM helicase DNA unwinding, fluorescence, in vitro; series mostly up to 57.1 µM;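 note: plate controls were DMSO vehicle for no effect and enzyme-free control for full effect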
In short: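 Forked 20-bp duplex substrate (200 nM, TAMRA/BHQ-2) plus 2 mM ATP added after 15 min compound preincubation with 50 nM enzyme, pH 8.0, poly(dI-dC) 2.5 ug/ml. Strand separation followed by fluorescence (525/598 nm) over 2 h, normalized to enzyme-free and DMSO controls.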

[11] = qHTS Assay for Identification of Small Molecule Antagonists for NFkB Signaling Pathway (AID 895; active = well fitted inhibition curve with a large enough effect in the signal ratio, with a control signal flat, not every such curve was filed as active; the % refers to the signal ratio; note: % is set by controls: 0 for no effect and ±100 for the full control effect); conditions: NFkB beta-lactamase reporter cells, FRET ratio 460/530; series mostly up to 38.3 µM
In short: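 Beta-lactamase reporter read-out (460 and 530 nm emission ratio, 405 nm excitation, 2 hrs substrate loading RT) after 5 hr stimulation with 10 pM TNF alpha in compound-treated NFkB-bla ME-180 cells in low-serum medium.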

[12] = Vero cells viability qHTS for Zika virus inhibitors (AID 1347167); conditions: cytotoxicity counter-screen (Zika); series mostly up to 45.9 µM; note: % is set by controls: 0 for no effect and ±100 for the full control effect
In short: (§1)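 Luminescent ATP readout (CellTiter Glo) after 30 min at 37 degrees C gives viability; cells in DMEM + 4% FBS were treated 24 to 48 hours with compound, following overnight attachment.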

[13] = HepG2 cells viability qHTS for Zika virus inhibitors (AID 1347168); conditions: Zika counter-screen; series mostly up to 45.9 µM; note: % is set by controls: 0 for no effect and ±100 for the full control effect
In short: as §1

[14] = Tertiary RLuc qRT-PCR qHTS assay for Zika virus inhibitors (AID 1347169); conditions: infected Vero cells, reporter luminescence, 48-72 h; series mostly up to 45.9 µM; note: top concentration of the series differs between compounds; % is set by controls: 0 for no effect and ±100 for the full control effect; nearly all actives have a fitted effect of over 55% in size
In short: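 Vero, 1,000 cells/well, o/n 37 C; cpd pinned in DMSO; ZIKV-RLuc Cambodian, MOI 1-2, 48-72 h 37 C; live-cell RLuc substrate, lum read at 1-1.5 h.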

[15] = Cell Viability qHTS for small molecule stabilizers of the endoplasmic reticulum resident proteome (AID 1508629); conditions: cell viability counter-screen, 100 nM thapsigargin for final 4 h;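 note: compound exposure about 46 h in total before the viability read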; note: potency is the fitted concentration of half-maximal effect;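 for max response: human SH-SY5Y neuroblastoma cells carrying the GLuc-SERCaMP reporter; % is set by controls: 0 for no effect and ±100 for the full control effect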
[16] = qHTS Assay for Identification of Small Molecule Agonists for Hypoxia Response Element Signaling Pathway (AID 914; active = well fitted activation curve with a large enough effect in the signal ratio, with a control signal flat, not every such curve was filed as active; the % refers to the signal ratio; note: % of control where 0% means no effect); conditions: ME-180 (cervical carcinoma) HRE-bla reporter, beta-lactamase ratio, CoCl2, 17 h; activation: stronger effect = higher value
In short: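 Positive modulation of EC50 CoCl2-induced hypoxia response element signaling is measured in ME-180 cells with a beta-lactamase reporter. Compounds are titrated, incubation runs 17 hours, and %Activity derives from the blue/green ratio.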

Sequence of RecQ-like DNA helicase BLM (Homo sapiens) (P54132 whole entry, looked up): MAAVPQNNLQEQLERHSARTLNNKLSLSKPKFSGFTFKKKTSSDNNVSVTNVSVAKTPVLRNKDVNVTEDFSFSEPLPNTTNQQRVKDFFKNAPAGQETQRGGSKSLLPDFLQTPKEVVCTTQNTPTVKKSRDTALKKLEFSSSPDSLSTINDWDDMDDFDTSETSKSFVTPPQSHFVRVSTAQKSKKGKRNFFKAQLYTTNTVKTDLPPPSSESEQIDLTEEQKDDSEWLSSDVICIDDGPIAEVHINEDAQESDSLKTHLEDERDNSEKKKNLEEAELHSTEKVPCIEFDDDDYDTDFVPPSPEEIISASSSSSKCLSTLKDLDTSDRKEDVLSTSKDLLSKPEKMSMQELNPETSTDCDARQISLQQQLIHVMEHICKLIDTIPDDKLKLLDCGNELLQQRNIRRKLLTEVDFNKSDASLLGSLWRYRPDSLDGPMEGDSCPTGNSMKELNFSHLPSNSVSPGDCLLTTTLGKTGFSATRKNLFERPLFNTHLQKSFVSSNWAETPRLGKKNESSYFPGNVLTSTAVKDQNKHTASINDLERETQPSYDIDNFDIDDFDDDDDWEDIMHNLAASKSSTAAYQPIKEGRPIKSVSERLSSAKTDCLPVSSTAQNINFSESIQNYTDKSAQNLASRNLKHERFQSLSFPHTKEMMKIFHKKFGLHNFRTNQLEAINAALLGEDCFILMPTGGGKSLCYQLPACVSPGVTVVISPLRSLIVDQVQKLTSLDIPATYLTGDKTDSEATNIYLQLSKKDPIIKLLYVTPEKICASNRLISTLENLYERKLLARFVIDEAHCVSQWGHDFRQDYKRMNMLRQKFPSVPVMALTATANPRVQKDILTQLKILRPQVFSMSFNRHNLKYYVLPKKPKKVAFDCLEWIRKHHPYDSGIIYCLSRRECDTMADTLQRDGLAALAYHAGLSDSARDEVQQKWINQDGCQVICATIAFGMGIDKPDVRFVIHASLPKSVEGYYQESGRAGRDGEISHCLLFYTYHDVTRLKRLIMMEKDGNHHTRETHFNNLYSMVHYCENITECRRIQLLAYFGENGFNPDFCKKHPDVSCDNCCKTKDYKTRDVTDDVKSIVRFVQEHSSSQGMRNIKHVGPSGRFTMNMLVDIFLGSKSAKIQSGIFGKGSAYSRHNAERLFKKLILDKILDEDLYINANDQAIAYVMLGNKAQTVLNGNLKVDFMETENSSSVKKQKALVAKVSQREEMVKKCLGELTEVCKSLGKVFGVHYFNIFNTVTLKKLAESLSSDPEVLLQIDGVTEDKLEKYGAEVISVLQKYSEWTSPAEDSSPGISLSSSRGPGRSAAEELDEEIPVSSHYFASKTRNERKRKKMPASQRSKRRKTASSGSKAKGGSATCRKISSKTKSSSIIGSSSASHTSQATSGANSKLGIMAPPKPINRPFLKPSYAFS
Sequence of Cytochrome P450 2C9 (Homo sapiens) (P11712 whole entry, looked up): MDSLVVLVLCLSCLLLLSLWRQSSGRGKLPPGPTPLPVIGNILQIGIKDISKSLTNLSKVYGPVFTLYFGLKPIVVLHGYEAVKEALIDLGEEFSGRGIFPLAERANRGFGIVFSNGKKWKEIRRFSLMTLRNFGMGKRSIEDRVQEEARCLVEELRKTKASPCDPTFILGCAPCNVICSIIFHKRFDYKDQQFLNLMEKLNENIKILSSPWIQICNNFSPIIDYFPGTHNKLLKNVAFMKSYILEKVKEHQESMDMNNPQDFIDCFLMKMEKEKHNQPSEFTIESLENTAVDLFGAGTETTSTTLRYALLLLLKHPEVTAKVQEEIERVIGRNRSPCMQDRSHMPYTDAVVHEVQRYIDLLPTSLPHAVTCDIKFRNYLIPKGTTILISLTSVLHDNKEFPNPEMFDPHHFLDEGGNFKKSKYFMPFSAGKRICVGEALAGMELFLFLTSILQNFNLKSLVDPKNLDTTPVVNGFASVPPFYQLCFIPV
Sequence of Cytochrome P450 2C19 (Homo sapiens) (P33261 whole entry, looked up): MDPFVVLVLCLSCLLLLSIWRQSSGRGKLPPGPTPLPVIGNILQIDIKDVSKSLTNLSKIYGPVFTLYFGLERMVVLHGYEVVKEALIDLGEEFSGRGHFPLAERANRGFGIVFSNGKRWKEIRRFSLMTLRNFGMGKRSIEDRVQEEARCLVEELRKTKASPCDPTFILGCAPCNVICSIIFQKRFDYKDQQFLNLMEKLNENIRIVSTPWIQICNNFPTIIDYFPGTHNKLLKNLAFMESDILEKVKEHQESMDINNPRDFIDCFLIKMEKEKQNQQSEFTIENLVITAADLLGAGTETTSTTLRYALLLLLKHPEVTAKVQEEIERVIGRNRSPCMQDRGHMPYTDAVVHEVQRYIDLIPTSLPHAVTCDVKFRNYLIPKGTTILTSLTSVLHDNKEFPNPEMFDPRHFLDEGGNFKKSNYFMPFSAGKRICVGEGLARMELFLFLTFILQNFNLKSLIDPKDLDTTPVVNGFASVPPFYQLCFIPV
Sequence of Cytochrome P450 3A4 (Homo sapiens) (P08684 whole entry, looked up): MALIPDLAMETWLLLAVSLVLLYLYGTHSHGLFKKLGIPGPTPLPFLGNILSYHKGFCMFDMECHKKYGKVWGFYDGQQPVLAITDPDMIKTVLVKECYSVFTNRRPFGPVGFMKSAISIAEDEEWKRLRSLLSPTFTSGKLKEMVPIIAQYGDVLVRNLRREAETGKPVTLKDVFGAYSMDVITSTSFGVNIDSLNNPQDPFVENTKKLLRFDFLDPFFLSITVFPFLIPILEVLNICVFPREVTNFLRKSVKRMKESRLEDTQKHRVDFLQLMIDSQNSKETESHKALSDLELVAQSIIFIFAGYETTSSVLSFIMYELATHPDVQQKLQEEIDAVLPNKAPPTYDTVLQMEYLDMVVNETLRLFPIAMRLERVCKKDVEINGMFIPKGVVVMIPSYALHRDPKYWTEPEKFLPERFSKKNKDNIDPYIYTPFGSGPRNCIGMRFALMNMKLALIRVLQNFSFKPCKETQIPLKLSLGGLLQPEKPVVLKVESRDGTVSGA

N[C@@H](Cn1cc(I)c(=O)[nH]c1=O)C(=O)O
inactive: Potency [1] | Potency [2] | Potency [3] | outcome [4] | Potency [5] | Potency [6]

COc1ccc2[nH]cc(C3=CCNCC3)c2c1
active: Potency [7] 1.26 µM

N[C@H](CCCCCP(=O)(O)O)C(=O)O
inactive: Potency [8] | Potency [9] | Potency [1] | Potency [2] | Potency [3] | Potency [10] | Potency [5] | Potency [6]

COc1ccc2[nH]cc(CCN(C)C)c2c1
inactive: Potency [8] | Potency [11] | Potency [2] | Potency [3] | outcome [4] | Potency [10] | Potency [5] | Potency [6]

CN1CCN(c2ccc3ccccc3n2)CC1
inactive: Potency [11] | Potency [2] | Potency [3] | outcome [4] | Potency [10] | Potency [5] | Potency [6]

C=CCN1CCC2(C)c3cc(O)ccc3CC1C2C (stereo not drawn)
active: Potency [1] 12.6 µM
inactive: Potency [3] | Potency [5] | Potency [6] | Potency [12] | Potency [13] | Potency [14]

CNc1ccc2oc(C[C@H]3O[C@]4(CC[C@H]3C)O[C@H]([C@H](C)C(=O)c3ccc[nH]3)[C@H](C)C[C@H]4C)nc2c1C(=O)O
active: Potency [15] 8.91 µM

C=CCN1C[C@H](C)N([C@H](c2ccc(C(=O)N(CC)CC)cc2)c2cccc(O)c2)C[C@H]1C
inactive: max response [15] 8.89%
active: Potency [8] 3.98 µM

Cc1o[nH]c(=O)c1C[C@H](N)C(=O)O
active: Potency [9] 2.51 µM
inactive: Potency [11] | activation [16] 7.13%
